Experiment [1] has as its target human Thyroid Receptor alpha (THRa1), THRA (gene 7067) (UniProt P10827). As to the kind of experiment: ATG_THRa1_TRANS: Attagene TRANS-FACTORIAL HepG2 Assay for human Thyroid Receptor alpha (THRa1) (AID 2283014; active = hit-call score of the fitted dose curve at least 0.9, where 1 is the maximum). In short, it runs like this: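 HepG2 cells transiently transfected with chimeric NR-Gal4 and GAL4-UAS reporter units, dosed 24 h. Reporter mRNA quantified by RT-PCR, fluorescent labeling, HpaI digestion and capillary electrophoresis; gain-of-signal fit versus DMSO.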

Read-out in experiment [2]: E-selectin (Homo sapiens) (UniProt P16581)
Briefly: BSK_3C_Eselectin: BioMAP Diversity Plus: 3C Assay for Eselectin Biomarker Activity (AID 2283015).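 For outcome: cell surface E-selectin protein quantified by ELISA 24 h after dosing.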 To be noted: primary human endothelial cells (HUVEC); actives raise or lower the signal. In short, it runs like this: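 Primary human umbilical vein endothelial cells (3C system), read 24 h after compound addition; E-selectin measured by ELISA. Bidirectional curve fitting against DMSO baseline; cytotoxicity by parallel SRB total-protein staining.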

Read-out in experiment [3]: Interleukin-1 alpha (IL1a), IL1A (gene 3552)
Briefly: BSK_BE3C_IL1a: BioMAP Diversity Plus: BE3C Assay for Interleukin-1 alpha (IL1a) Biomarker Activity (AID 2283016). As to conditions: primary human bronchial epithelial cells; actives raise or lower the signal. In a few lines: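 BE3C primary human bronchial epithelium; cpd 24 h; IL-1a by ELISA; bidirectional fit vs DMSO; parallel SRB (0.1% SRB, 10% TCA fix, 560 nm) for cytotoxicity.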

Read-out in experiment [4]: Monocyte Chemoattractant Protein-1 (MCP1), CCL2 (gene 6347)
As to the kind of experiment: BSK_4H_MCP1: BioMAP Diversity Plus: 4H Assay for Monocyte Chemoattractant Protein-1 (MCP1) Biomarker Activity (AID 2283018). As to conditions: primary human endothelial cells (HUVEC); actives raise or lower the signal. In short, it runs like this:
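ELISA read-out of MCP-1 from human vascular endothelial primary cells taken at 24 hours after compound exposure. Activity was fitted in both directions relative to DMSO, which served as negative control.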

Read-out in experiment [5]: Human Leukocyte Antigen - DR isotype (HLADR), HLA-DRA (gene 3122)
Briefly: BSK_3C_HLADR: BioMAP Diversity Plus: 3C Assay for Human Leukocyte Antigen - DR isotype (HLADR) Biomarker Activity (AID 2283019). As to conditions: primary human endothelial cells (HUVEC); actives raise or lower the signal. In a few lines: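 HUVEC monoculture, HLA-DR measured by ELISA 24 h after chemical dosing. Fitted bidirectionally against DMSO baseline; parallel SRB staining assessed cytotoxicity, with 3C proliferation read by SRB at 48 h.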

Read-out in experiment [6]: Interleukin-8 (IL8), CXCL8 (gene 3576)
As to the kind of experiment: BSK_3C_IL8: BioMAP Diversity Plus: 3C Assay for Interleukin-8 (IL8) Biomarker Activity (AID 2283020). To be noted: primary human endothelial cells (HUVEC); actives raise or lower the signal. In short, it runs like this: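 ELISA read-out of IL-8 from human umbilical vein endothelium, measured 24 h after chemical dosing. Activity is expressed relative to DMSO negative control, with both increases and decreases fitted.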

Read-out in experiment [7]: Monokine induced gamma interferon (MIG), CXCL9 (gene 4283)
Briefly: BSK_3C_MIG: BioMAP Diversity Plus: 3C Assay for Monokine induced gamma interferon (MIG) Biomarker Activity (AID 2283021).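 For AC50: MIG protein level measured by immunoassay in the treated endothelial cultures.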 As to conditions: primary human endothelial cells (HUVEC); actives raise or lower the signal. In a few lines: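 Read-out is ELISA detection of MIG on human umbilical vein endothelial cells, taken 24 h after dosing. Gain or loss of signal was scored relative to DMSO controls using bidirectional curve fitting.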

Experiment [8] has as its target human Vitamin D Receptor (VDR), VDR (gene 7421) (UniProt P11473). As to the kind of experiment: ATG_VDR_TRANS: Attagene TRANS-FACTORIAL HepG2 Assay for human Vitamin D Receptor (VDR) (AID 2283022; active = hit-call score of the fitted dose curve at least 0.9, where 1 is the maximum). In a few lines: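 HepG2 cells were transiently transfected with GAL4-UAS reporter units and a chimeric VDR-Gal4 construct, then dosed for 24 hours. Reporter mRNA was quantified by RT-PCR, fluorescent labeling, HpaI digestion and capillary electrophoresis; gain of signal analysed vs DMSO.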

Experiment [9] has as its target human Retinoid X Receptor beta (RXRb), RXRB (gene 6257) (UniProt P28702). Briefly: ATG_RXRb_TRANS: Attagene TRANS-FACTORIAL HepG2 Assay for human Retinoid X Receptor beta (RXRb) (AID 2283013; active = hit-call score of the fitted dose curve at least 0.9, where 1 is the maximum). In a few lines: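 Transfect HepG2 with GAL4-UAS multi-reporter constructs (chimeric NR-Gal4, TRANS format); dose compound 24 h; isolate RNA, RT-PCR, FAM primer extension, HpaI digest; quantify by capillary electrophoresis; positive direction vs DMSO.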

Read-out in experiment [10]: Monocyte Chemoattractant Protein-1 (MCP1), CCL2 (gene 6347)
Briefly: BSK_3C_MCP1: BioMAP Diversity Plus: 3C Assay for Monocyte Chemoattractant Protein-1 (MCP1) Biomarker Activity (AID 2283017). To be noted: primary human endothelial cells (HUVEC); actives raise or lower the signal. In a few lines: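 Human umbilical vein endothelial cells (3C system) exposed to chemicals for 24 h; MCP-1 quantified by ELISA against the DMSO baseline with bidirectional fitting, and parallel SRB staining used to assess cytotoxicity.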

From PubChem BioAssay (EPA / NIEHS) come the findings set out here.

Inconclusive results are not listed. Calls of active or inactive are those of the source. Rule for the calls, unless noted: active = hit-call score of the fitted dose curve at least 0.9, where 1 is the maximum; inactive = score below 0.9.

Chain of E-selectin (Homo sapiens) (P16581 whole entry, looked up): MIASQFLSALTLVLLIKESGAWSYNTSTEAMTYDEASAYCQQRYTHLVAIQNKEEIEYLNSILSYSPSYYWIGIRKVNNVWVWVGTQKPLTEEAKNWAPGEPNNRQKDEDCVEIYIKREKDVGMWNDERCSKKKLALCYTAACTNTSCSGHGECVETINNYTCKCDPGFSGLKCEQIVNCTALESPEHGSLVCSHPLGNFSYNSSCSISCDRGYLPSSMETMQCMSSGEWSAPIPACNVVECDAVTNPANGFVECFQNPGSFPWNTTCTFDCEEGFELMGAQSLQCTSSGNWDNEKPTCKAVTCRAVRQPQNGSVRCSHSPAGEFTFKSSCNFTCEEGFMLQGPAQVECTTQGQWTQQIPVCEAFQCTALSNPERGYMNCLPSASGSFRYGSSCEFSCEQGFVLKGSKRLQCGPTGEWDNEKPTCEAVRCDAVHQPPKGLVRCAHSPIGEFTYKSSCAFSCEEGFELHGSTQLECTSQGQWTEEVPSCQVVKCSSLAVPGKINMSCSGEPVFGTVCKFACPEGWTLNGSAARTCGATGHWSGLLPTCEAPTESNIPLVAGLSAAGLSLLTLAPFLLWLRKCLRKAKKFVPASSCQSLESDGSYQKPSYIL
Chain of human Thyroid Receptor alpha (THRa1), THRA (gene 7067) (P10827 whole entry, looked up, the tested form may be a part): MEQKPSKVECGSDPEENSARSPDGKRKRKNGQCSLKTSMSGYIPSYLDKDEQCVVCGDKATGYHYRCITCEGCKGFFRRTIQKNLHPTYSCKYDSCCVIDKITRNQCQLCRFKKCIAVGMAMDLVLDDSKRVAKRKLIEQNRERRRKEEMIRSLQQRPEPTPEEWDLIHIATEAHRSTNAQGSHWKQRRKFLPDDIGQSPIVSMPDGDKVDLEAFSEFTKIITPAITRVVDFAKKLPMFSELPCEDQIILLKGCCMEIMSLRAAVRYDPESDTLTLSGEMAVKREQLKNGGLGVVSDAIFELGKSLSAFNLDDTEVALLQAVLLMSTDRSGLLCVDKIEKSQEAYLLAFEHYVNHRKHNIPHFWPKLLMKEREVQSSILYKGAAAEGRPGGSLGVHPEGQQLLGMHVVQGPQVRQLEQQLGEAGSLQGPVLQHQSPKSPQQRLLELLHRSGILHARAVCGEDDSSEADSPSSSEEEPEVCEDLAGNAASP
Chain of human Vitamin D Receptor (VDR), VDR (gene 7421) (P11473 whole entry, looked up, the tested form may be a part): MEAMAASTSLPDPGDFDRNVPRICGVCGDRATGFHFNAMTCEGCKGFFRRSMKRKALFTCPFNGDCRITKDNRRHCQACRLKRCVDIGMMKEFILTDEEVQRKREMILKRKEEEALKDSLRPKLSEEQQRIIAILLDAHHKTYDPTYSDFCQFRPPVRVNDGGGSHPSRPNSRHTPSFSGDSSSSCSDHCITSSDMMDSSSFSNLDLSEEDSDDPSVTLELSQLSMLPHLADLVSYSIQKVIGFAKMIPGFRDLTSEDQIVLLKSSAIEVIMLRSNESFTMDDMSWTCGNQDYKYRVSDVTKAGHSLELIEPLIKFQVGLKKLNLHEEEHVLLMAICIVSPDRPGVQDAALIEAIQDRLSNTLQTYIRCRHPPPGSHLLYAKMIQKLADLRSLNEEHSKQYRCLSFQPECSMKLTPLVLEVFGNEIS
Chain of human Retinoid X Receptor beta (RXRb), RXRB (gene 6257) (P28702 whole entry, looked up, the tested form may be a part): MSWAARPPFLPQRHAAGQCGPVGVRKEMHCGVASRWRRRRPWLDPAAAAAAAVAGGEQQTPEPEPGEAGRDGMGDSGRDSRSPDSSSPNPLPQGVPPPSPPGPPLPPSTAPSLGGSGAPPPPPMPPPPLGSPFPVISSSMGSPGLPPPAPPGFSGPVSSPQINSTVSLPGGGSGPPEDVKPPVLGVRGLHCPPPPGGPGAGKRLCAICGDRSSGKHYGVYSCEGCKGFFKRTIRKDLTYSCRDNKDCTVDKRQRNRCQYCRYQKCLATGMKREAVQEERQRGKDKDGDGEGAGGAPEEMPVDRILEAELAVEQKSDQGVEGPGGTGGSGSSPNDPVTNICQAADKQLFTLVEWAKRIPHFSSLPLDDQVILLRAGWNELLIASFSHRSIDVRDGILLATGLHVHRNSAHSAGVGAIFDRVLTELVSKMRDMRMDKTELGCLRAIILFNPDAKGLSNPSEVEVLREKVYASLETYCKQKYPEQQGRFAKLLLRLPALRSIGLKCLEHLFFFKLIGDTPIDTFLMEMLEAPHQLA

As for `Cc1ccc2nc3sc(=O)sc3nc2c1`, the AC50 (as a rule, the concentration at which the activity in the assay is half-maximal) in [1] is 6.55 µM (active); in [2], 8.99 µM (active); in experiment [4], 5 µM (active); in experiment [5], 5.97 µM (active); in experiment [6] it was 5 µM (active); in experiment [7], 8.57 µM (active). Moreover, the result in experiment [3] was inactive.
As to `CCN(CC)C(=O)C(Cl)=C(C)OP(=O)(OC)OC`, the compound was classed as inactive in experiment [1], in [3], in experiment [4], in experiment [5], in experiment [6] and in experiment [7].
In the case of `CC(O)(CS(=O)(=O)c1ccc(F)cc1)C(=O)Nc1ccc(C#N)c(C(F)(F)F)c1` (stereo not given), in experiment [1], the outcome was inactive.
`Nc1ccc(N)cc1`: the result in experiment [1], in experiment [2], in [3], in [4], in experiment [5] and in [6] was inactive. The outcome in experiment [7] and in [8] was inactive.
As for `CN(C1CCCCC1)C1CCCCC1`, the outcome in experiment [1] and in [8] was inactive.
In the case of `c1cc[c]([Sb]([c]2ccccc2)[c]2ccccc2)cc1`, the AC50 in experiment [9] was 4.36 µM (active). The compound was classed as inactive in experiment [8].
Turning to `CC(C)[N+](=O)[O-]`, in [1], the call was inactive.
As to `CCCCOC(=O)COC(=O)c1ccccc1C(=O)OCCCC`, the compound was classed as inactive in [1], in experiment [3], in [4], in experiment [5], in experiment [6] and in experiment [7].
With `CCCCOC(C)=O`, the outcome in experiment [1] was inactive.
For `N#Cc1cccnc1`, the outcome in experiment [1], in [3], in experiment [10], in [4], in experiment [5] and in experiment [6] was inactive. In addition, the outcome in experiment [7] and in experiment [8] was inactive.
In the case of `N#Cc1ccc(Cl)cc1`, the result in experiment [9] and in experiment [8] was inactive.
With `O=S1(=O)OC(c2cc(Br)c(O)c(Br)c2)(c2cc(Br)c(O)c(Br)c2)c2ccccc21`, the compound was called inactive in [1] and in experiment [8].
Take `Nc1nc(N)nc(Cl)n1`: the outcome in experiment [1] was inactive.
Same read-out and setting: to `O=C(CCl)Nc1ccccc1` belongs “inactive”; to `O=C1C[C@@H]2OCC=C3CN4CC[C@]56c7ccccc7N1[C@H]5[C@H]2[C@H]3C[C@H]46`, “inactive”.
In the case of `Oc1c(Cl)cc(Cl)cc1Cl`, the compound was called inactive in [1], in experiment [2], in [3], in experiment [4], in experiment [5] and in experiment [6]. Moreover, the outcome in experiment [7] was inactive.
Turning to `OC(Cc1ccccc1Cl)(Cn1[nH]cnc1=S)C1(Cl)CC1` (stereo not given), the AC50 was 27.8 µM (active) in experiment [1], 33.2 µM (active) in experiment [3], 21.4 µM (active) in experiment [4] and 30.1 µM (active) in [5]. The outcome in [6], in experiment [7] and in experiment [8] was inactive.
In the case of `CCOC(=O)Cc1ccccc1`, in experiment [1], the outcome was inactive.
On to `CCOC(=O)c1ccccc1S(=O)(=O)NC(=O)Nc1nc(Cl)cc(OC)n1`, for which the compound was called inactive in experiment [1] and in experiment [8].
Take `C=CCCl`: the result in experiment [8] was inactive.
For `COCCl`, the compound was called inactive in experiment [1] and in [8].
In the case of `Cc1ccccc1OP(=O)(Oc1ccccc1)Oc1ccccc1`, the AC50 is 6.89 µM (active) in [3]; 31 µM (active) in [10]; 20 µM (active) in experiment [4]; 30.4 µM (active) in experiment [5]; 20 µM (active) in experiment [6]. For the same compound, the result in experiment [7] was inactive.
As for `N#Cc1ccccc1N`, the compound was called inactive in experiment [8].
Regarding `COc1nn(C(=O)NS(=O)(=O)c2ccccc2OC(F)(F)F)c(=O)n1C`, the compound was called inactive in [8].
Take `CC(C)(c1ccc(O)c(-c2ccccc2)c1)c1ccc(O)c(-c2ccccc2)c1`: the call in experiment [1] and in [8] was inactive.
Consider `CCCCS(=O)(=O)Cl`, for which the outcome in experiment [8] was inactive.
Same read-out and setting: to `ClCCCCl` belongs “inactive”.
Turning to `O=C(N[C@H]1CN2CCC1CC2)c1ccc2c(c1)OCCO2`, the outcome in experiment [2], in [3], in experiment [4], in experiment [5], in experiment [6] and in experiment [7] was inactive. Also, the call in experiment [8] was inactive.
`C[N+](C)(C)Cc1ccccc1`: the result in experiment [1] and in experiment [8] was inactive.
